The values below come from the OligoGym collection.
Further: reference of the scale not given here.

One experiment concerns the target GALNT9. Briefly: pooled miR-30 sensor sort-seq; sequence = guide strand. Particulars: shRNA.
As for TAGTAGTCAATGTCGTTGTTGT, the sensor-assay potency score (higher = more potent) was found to be 0.0429.

TTACCAGACCACAAGGAGCTGC: the sensor-assay potency score (higher = more potent) was -0.143.

TTGTTGTAGGGCTTCCTGGTGC had a sensor-assay potency score (higher = more potent) of 0.157.

Regarding TGATGTGTGACTTAGGTCTTGG, the sensor-assay potency score (higher = more potent) is 0.117.

Consider TTGCTGTTTCTCACCTCTCCGT, for which the sensor-assay potency score (higher = more potent) is -0.669.

Consider TTTCTGATCATCCACTTCTGCC, for which the sensor-assay potency score (higher = more potent) was -1.06.

Consider TTCGACATGGGGATGTTCCAGG, for which the sensor-assay potency score (higher = more potent) is -0.845.

For TTTGTCGCTGTCCATGTCCTCC, the sensor-assay potency score (higher = more potent) is -0.772.

TTGTAGACCCTCATCTCCGGGT: the sensor-assay potency score (higher = more potent) was -0.631.

A further experiment addresses GALNTL4. The experiment is described as above. Particulars: shRNA.
As to TTTGTCTTCCTCCAGCTTCTTG, the sensor-assay potency score (higher = more potent) is -1.15.

TTGTCATCATCATCCACGGTGG: the sensor-assay potency score (higher = more potent) was -0.503.

The sequence TTCAGTTCCTCGTTACTGCTGT came in with a sensor-assay potency score (higher = more potent) of 0.73.

In the case of TCGGTTGTCATCATCATCCACG, the sensor-assay potency score (higher = more potent) was -0.664.

In the case of AATAGTTTGATATCATACCATC, the sensor-assay potency score (higher = more potent) is -1.73.

Take TACTCTTCTATCTCAAAGTTGT: the sensor-assay potency score (higher = more potent) is -0.112.

For TGGATCTGCTGACTGCTCGTGT, the sensor-assay potency score (higher = more potent) was -0.605.

In the case of TTGACGTCCACCAGGCATCGGT, the sensor-assay potency score (higher = more potent) is -0.813.

In the case of ATATTCGGTCAGCTTCTCCTTC, the sensor-assay potency score (higher = more potent) is -0.121.

As for TTGATATCATACCATCACCTAC, the sensor-assay potency score (higher = more potent) was -1.18.

For the sequence TTCCTCCAGCTTCTTGTCGGGC, the sensor-assay potency score (higher = more potent) is -1.36.

A further experiment addresses GALT. Described as above. Particulars: shRNA.
Turning to AAGAGCTTCTTCATGATGGAGG, the sensor-assay potency score (higher = more potent) is -0.296.

Take TATAGGCCTGCTGAGATCGCTC: the sensor-assay potency score (higher = more potent) is -0.708.

With TTGTCAAACAGGAAGGTGCTAT, the sensor-assay potency score (higher = more potent) is -0.0645.

Turning to TAGCCAACCATGAATTTCCGGA, the sensor-assay potency score (higher = more potent) is -0.189.

TGAATTTCCGGACAGTGGCAGA: the sensor-assay potency score (higher = more potent) is -0.779.

On to TAGATCATCACGCTCAGCAGGG, for which the sensor-assay potency score (higher = more potent) was -0.0859.

As to ATATCTGGCAGGAAACTGCTGG, the sensor-assay potency score (higher = more potent) was -0.342.

As for TTGGTCAAGAGCTTCTTCATGA, the sensor-assay potency score (higher = more potent) is -0.31.

Consider TAATTCAGCAAGACTGTTGAAA, for which the sensor-assay potency score (higher = more potent) was determined as 0.0574.

Regarding TTTTCAAAGATCTGCACCCAAG, the sensor-assay potency score (higher = more potent) was -1.61.

As for TTCACCTCTCCGTTGGCTCGGA, the sensor-assay potency score (higher = more potent) was -0.467.

As for AAGGGGACCAGTACTAACCAGT, the sensor-assay potency score (higher = more potent) is -0.813.

TACTAACCAGTGCTCACTGGTT: the sensor-assay potency score (higher = more potent) was -0.859.

As for TAGCAGGGGCTCTCCATGCTGA, the sensor-assay potency score (higher = more potent) is -0.945.

AAAGAGGTTGTCATACTTGGTC: the sensor-assay potency score (higher = more potent) is -0.351.

On to TTGCCCGGAAGGTTGCTGCTGC, for which the sensor-assay potency score (higher = more potent) was -0.354.

TATCTGGCAGGAAACTGCTGGC: the sensor-assay potency score (higher = more potent) is -0.854.

Turning to ATACTTGGTCAAGAGCTTCTTC, the sensor-assay potency score (higher = more potent) was -0.165.

On to TTTGTTTTCAAAGATCTGCACC, for which the sensor-assay potency score (higher = more potent) is -0.471.

Regarding TGAGCAAGCATTTCGTAGCCAA, the sensor-assay potency score (higher = more potent) was -0.524.
